Measurements as given in PubChem BioAssay AID488789 (Broad Institute, 2010).
Measured potencies and affinities stand elsewhere. Results filed as inconclusive are left out. The source made the active and inactive calls.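 Rule for the calls: active = samples whose fitted half-maximal inhibition concentration is no more than ten times the top valid dose tested; inconclusive = flat response between -70 and -30, or invalid curve fit; inactive = flat within 30 of zero, potency above limit, or signal rising.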

Target: Trypsin (Sus scrofa) (UniProt P00761)
Assay: porcine trypsin inhibitors, dose response, selectivity assay for Rce1 protease inhibitor project, biochemical, quenched peptide fluorescence, cherry-pick (AID 488789);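 note: more negative means stronger trypsin inhibition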
Conditions: quenched peptide cleavage fluorescence; series mostly up to 10 µM; activity change, negative = inhibition: at the top concentration

Trypsin (Sus scrofa), sequence (P00761 whole entry, looked up): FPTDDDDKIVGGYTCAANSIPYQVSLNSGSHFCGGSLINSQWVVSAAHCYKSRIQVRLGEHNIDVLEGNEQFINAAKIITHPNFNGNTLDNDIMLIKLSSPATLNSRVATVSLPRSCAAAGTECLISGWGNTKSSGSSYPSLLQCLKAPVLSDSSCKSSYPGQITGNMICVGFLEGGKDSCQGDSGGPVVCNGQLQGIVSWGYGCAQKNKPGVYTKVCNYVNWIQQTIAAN

SMILES | activity change, negative = inhibition
Cc1ccnc(-n2c(-c3ccco3)nc3ccccc3c2=O)c1 | -2.18% (inactive)
c1ccc(CCCN2CCN(CCOC(c3ccccc3)c3ccccc3)CC2)cc1 | 10.9% (inactive)
C=CCn1c(O)c(C(CC)=Nc2ccc(N(CC)CC)cc2)c(=O)[nH]c1=O | 11.1% (inactive)
C=CC[N+]1(C)CC[C@]23c4c5ccc(O)c4O[C@H]2C(=O)CC[C@@]3(O)[C@H]1C5 (stereo partly drawn) | 11.1% (inactive)
CC(=O)OCC[N+](C)(C)C | 3.93% (inactive)
O=[N+]([O-])c1ccc(C[n+]2c(-c3ccccc3)cc(-c3ccccc3)cc2-c2ccccc2)cc1 | 87.5% (inactive)
Cc1ccc(-c2cc(-c3ccccc3)cc(-c3ccccc3)[n+]2-c2ccccc2)cc1 | -4.16% (inactive)
CN1CC(C(=O)c2ccc(Cl)cc2)C(c2ccc(Cl)cc2Cl)C1 (stereo not drawn) | 6.7% (inactive)
Cc1nccc2c1[nH]c1ccccc12 | 5.43% (inactive)
Clc1ccc(C[n+]2c(-c3ccccc3)cc(-c3ccccc3)cc2-c2ccccc2)cc1 | 8.29% (inactive)
CN1CCN(c2ccc([N+](=O)[O-])c(Sc3nncn3C)c2)CC1 | 6.55% (inactive)
CCOc1ccc(C2C(C#N)=C(N)Oc3c2c(=O)oc2ccccc32)cc1 (stereo not drawn) | 13.7% (inactive)
CCOC(=O)[C@@H]1[C@H]2COc3ccc(Br)cc3[C@@H]2N2C(=O)N(c3cccc(C)c3)C(=O)[C@]12C | 3.99% (inactive)
